Data: PubChem BioAssay (NCI)
About 83,000 compounds went through this panel and 20% of them were active in at least one assay; those are over-represented in the sample as a whole.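 For each line, cells grew in 96-well plates with the test compound present at a single concentration for 48 hours.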 Active and inactive are the calls of the source. Rule for the calls: active = growth percent below 10; inactive = the rest.

Columns and labels:
Experiment in all cases: NCI-60 one-dose screen, 48 h (100 = growth as untreated, 0 = no growth, -100 = all killed)
Settings in all cases: 10 µM unless noted
NCI-H23 lung = test system: NCI-H23 lung
NCI-H226 lung = test system: NCI-H226 lung
NCI-H322M lung = test system: NCI-H322M lung
HOP-62 NSCLC = test system: HOP-62 NSCLC
HOP-92 NSCLC = test system: HOP-92 NSCLC
NCI-H522 lung = test system: NCI-H522 lung
A549/ATCC NSCLC = test system: A549/ATCC NSCLC
786-0 renal = test system: 786-0 renal
COLO 205 colon = test system: COLO 205 colon
NCI-H460 lung = test system: NCI-H460 lung

Measured: growth

CC1C(c2ccccc2)OCCN1C(=S)Nc1ccc(S(=O)(=O)N2CCCCC2)cc1 (stereo unspecified)
active: NCI-H522 lung -34.1%
inactive: NCI-H23 lung 98.6% | NCI-H226 lung 91.6% | NCI-H322M lung 108% | HOP-62 NSCLC 109% | HOP-92 NSCLC 78.2% | A549/ATCC NSCLC 102% | 786-0 renal 109% | COLO 205 colon 108%

Cc1ccc(Nc2ccc(O)c3c2C(=O)c2c(O)ccc(Nc4ccc(C)cc4)c2C3=O)cc1
inactive: NCI-H23 lung 101% | NCI-H226 lung 95.6% | NCI-H322M lung 128% | HOP-62 NSCLC 101% | NCI-H522 lung 94.8% | A549/ATCC NSCLC 99.1% | 786-0 renal 102% | COLO 205 colon 108%

CCC(C)(O)Cc1ccc(Cl)cc1 (stereo unspecified)
inactive: NCI-H23 lung 109% | NCI-H226 lung 97.5% | NCI-H322M lung 100% | NCI-H460 lung 104% | HOP-92 NSCLC 102% | NCI-H522 lung 99.5% | A549/ATCC NSCLC 104% | 786-0 renal 100% | COLO 205 colon 108%

CCCCCCCCCCCCN1C(C)=CS/C1=C\C=C\c1scc(C)[n+]1CCCCCCCCCCCC
active: NCI-H522 lung 3.47% | COLO 205 colon 8.86%
inactive: NCI-H23 lung 10.8% | NCI-H226 lung 40.6% | NCI-H322M lung 96.8% | HOP-62 NSCLC 35.5% | HOP-92 NSCLC 36.8% | A549/ATCC NSCLC 16.6% | 786-0 renal 37.3%

CCOC(=O)C1=NN(c2ccccc2)C(=O)/C1=C\N1C(=O)/C(=C/c2cccc(O)c2)SC1=S
inactive: NCI-H23 lung 87.8% | NCI-H226 lung 103% | NCI-H322M lung 98.9% | NCI-H460 lung 103% | HOP-92 NSCLC 73.6% | NCI-H522 lung 82.3% | A549/ATCC NSCLC 79.3% | 786-0 renal 98.8% | COLO 205 colon 114%

CCCc1cc(=O)oc2c3c(c4c(c12)OC(C)(C)CC4)OC(C)[C@H](C)[C@@H]3O (stereo partly specified)
active: HOP-92 NSCLC -1.36%
inactive: NCI-H23 lung 81.4% | NCI-H226 lung 81.1% | NCI-H322M lung 106% | NCI-H460 lung 85.7% | NCI-H522 lung 57.7% | A549/ATCC NSCLC 72% | 786-0 renal 86.4% | COLO 205 colon 96.1%

CN(C)CCSC1=Nc2ccc(Cl)cc2C(c2ccccc2Cl)N(C)C1 (stereo unspecified)
inactive: NCI-H23 lung 90% | NCI-H226 lung 52.4% | NCI-H322M lung 58.7% | NCI-H460 lung 78.7% | HOP-92 NSCLC 51.4% | NCI-H522 lung 71.8% | A549/ATCC NSCLC 78% | 786-0 renal 65.2% | COLO 205 colon 70.4%

CC1(C)N=c2cc3c(cc2N1c1ccc(Cl)cc1)=Nc1ccccc1N3c1ccc(Cl)cc1
active: NCI-H23 lung 9.73% | HOP-62 NSCLC -19.2% | HOP-92 NSCLC -26.6% | NCI-H522 lung -22.1%
inactive: NCI-H226 lung 53% | NCI-H322M lung 75.2% | 786-0 renal 11.8% | COLO 205 colon 39.1%

O=C(c1ccccc1)C(O)C(Br)(CBr)c1ccccc1 (stereo unspecified)
active: NCI-H522 lung -30.8%
inactive: NCI-H23 lung 74.9% | NCI-H226 lung 90.2% | NCI-H322M lung 101% | HOP-62 NSCLC 107% | HOP-92 NSCLC 47.2% | A549/ATCC NSCLC 88.5% | 786-0 renal 105% | COLO 205 colon 120%

Nc1nc(-c2ccccc2)nc(N)c1N=O
active: NCI-H522 lung -7.61%
inactive: NCI-H23 lung 97.3% | NCI-H226 lung 90.4% | NCI-H322M lung 100% | NCI-H460 lung 23.8% | HOP-92 NSCLC 65.3% | A549/ATCC NSCLC 66% | 786-0 renal 83.6%

CN(C)c1ccc(/C=C/c2sc3ccc4ccccc4c3[n+]2C)cc1
active: NCI-H23 lung -25.9% | NCI-H226 lung -29.4% | NCI-H322M lung -10.5% | HOP-62 NSCLC -73.3% | A549/ATCC NSCLC -14% | 786-0 renal -90.8% | COLO 205 colon -85.8%

O=C(O)c1cccc2cccc(-c3c4ccc(=O)c(O)c-4oc4c(O)c(O)ccc34)c12
inactive: NCI-H23 lung 89.3% | NCI-H226 lung 95.5% | NCI-H322M lung 97.2% | NCI-H460 lung 100% | HOP-92 NSCLC 93.8% | NCI-H522 lung 90.9% | A549/ATCC NSCLC 96.4% | 786-0 renal 98.8% | COLO 205 colon 111%

NC1=C(Br)C(=O)c2ncccc2C1=O
active: NCI-H23 lung -46% | HOP-62 NSCLC -73.1% | NCI-H522 lung -59.1% | A549/ATCC NSCLC -52.6%
inactive: NCI-H226 lung 90.4% | NCI-H322M lung 34.9% | HOP-92 NSCLC 34.5% | 786-0 renal 11.4% | COLO 205 colon 37.9%

Oc1ccc2ccccc2c1N=Nc1nccs1
inactive: NCI-H23 lung 40% | NCI-H322M lung 15.7% | NCI-H460 lung 10.2% | HOP-92 NSCLC 46.9% | NCI-H522 lung 178% | A549/ATCC NSCLC 43.6% | COLO 205 colon 21.4%
active: NCI-H226 lung -0.189% | 786-0 renal -40.2%

CCOC(=O)c1cc(CC)sc1NC(=O)CC(C)=O
inactive: NCI-H23 lung 43.2% | NCI-H226 lung 70.1% | NCI-H322M lung 95.3% | HOP-62 NSCLC 73% | HOP-92 NSCLC 59% | NCI-H522 lung 34.4% | A549/ATCC NSCLC 78% | 786-0 renal 54.5% | COLO 205 colon 90.2%

CCN(CC)c1ccc(/C=C\C(=O)c2ccc(NC(C)=O)cc2)cc1
inactive: NCI-H23 lung 75.2% | NCI-H226 lung 99.6% | NCI-H322M lung 111% | HOP-62 NSCLC 56.2% | HOP-92 NSCLC 70.9% | A549/ATCC NSCLC 56.8% | COLO 205 colon 49.4%

CN(C)c1ccc(/C=C/c2cc[n+](C)c(/C=C/c3ccc(N(C)C)cc3)c2)cc1
inactive: NCI-H23 lung 10.5% | NCI-H226 lung 34.1% | HOP-62 NSCLC 19.3% | A549/ATCC NSCLC 14.5% | 786-0 renal 22.6%
active: NCI-H322M lung -9.9% | NCI-H522 lung -20.2% | COLO 205 colon -68.7%

CC(C)(C)c1ccc(O)c(Br)c1
inactive: NCI-H23 lung 93.6% | NCI-H226 lung 92.5% | NCI-H322M lung 101% | HOP-62 NSCLC 107% | HOP-92 NSCLC 98.2% | NCI-H522 lung 119% | A549/ATCC NSCLC 107% | 786-0 renal 100% | COLO 205 colon 105%

CCc1cccc(CC)c1N1C(=O)C=CC1=O
inactive: NCI-H23 lung 108% | NCI-H226 lung 117% | NCI-H322M lung 95.3% | NCI-H460 lung 96.1% | HOP-92 NSCLC 56.5% | NCI-H522 lung 91.6% | A549/ATCC NSCLC 71.9% | 786-0 renal 82.5% | COLO 205 colon 75.8%

CCCCCCC1N=C(N)N=C(N)N1c1cccc(Cl)c1 (stereo unspecified)
inactive: NCI-H226 lung 67.7% | NCI-H322M lung 43% | NCI-H460 lung 18.4% | HOP-92 NSCLC 15% | NCI-H522 lung 80.2% | A549/ATCC NSCLC 35.4% | 786-0 renal 21.8% | COLO 205 colon 54.4%
active: NCI-H23 lung 6.77%

CCCCCCCCCCCC[N+]1(CCCCCCCCCCCC)CCCC(C)C1 (stereo unspecified)
active: NCI-H23 lung -91.9% | NCI-H226 lung -77% | NCI-H322M lung -85.9% | HOP-62 NSCLC -96.3% | HOP-92 NSCLC -86.5% | NCI-H522 lung -90.1% | A549/ATCC NSCLC -98.6% | 786-0 renal -98.4% | COLO 205 colon -98.8%

O=C(NOC(=O)c1ccccc1)c1ccccc1
inactive: NCI-H23 lung 107% | NCI-H226 lung 106% | NCI-H322M lung 119% | NCI-H460 lung 97.9% | HOP-92 NSCLC 101% | NCI-H522 lung 98% | A549/ATCC NSCLC 120% | 786-0 renal 93.9% | COLO 205 colon 117%

O=C1/C(=C\c2ccc([N+](=O)[O-])cc2)CS(=O)(=O)C/C1=C/c1ccc([N+](=O)[O-])cc1
active: NCI-H23 lung -83.2% | NCI-H226 lung -67.2% | NCI-H322M lung -93.7% | NCI-H460 lung -54.5% | HOP-92 NSCLC -79.1% | NCI-H522 lung -79.9% | A549/ATCC NSCLC -50% | 786-0 renal -96.5% | COLO 205 colon -82.4%

COc1ccc2nc3cc(Cl)ccc3c(NCCCCCN3CCCCC3)c2c1
active: NCI-H23 lung -49.1% | NCI-H226 lung -39.8% | NCI-H322M lung -34% | NCI-H460 lung -62.9% | HOP-92 NSCLC -56.4% | NCI-H522 lung -71.6% | A549/ATCC NSCLC -33.1% | 786-0 renal -73.4% | COLO 205 colon -89.4%

NC(CS/C(Cl)=C/Cl)C(=O)O (stereo unspecified)
active: NCI-H460 lung -45.9% | A549/ATCC NSCLC -52.9%
inactive: NCI-H23 lung 97.6% | NCI-H226 lung 86.9% | NCI-H322M lung 73.5% | HOP-92 NSCLC 83.3% | NCI-H522 lung 93.4% | 786-0 renal 105%

CCCCCCCCCCCC[n+]1ccccc1 (tested in a mixture with another compound)
active: NCI-H23 lung -2.11% | HOP-62 NSCLC -24.3% | HOP-92 NSCLC -50.8% | NCI-H522 lung -53% | 786-0 renal -50%
inactive: NCI-H226 lung 11.3% | NCI-H322M lung 31.9%

CCCN(CCC)C(=O)c1ccc(C)cc1
inactive: NCI-H23 lung 99.3% | NCI-H226 lung 81.2% | NCI-H322M lung 111% | NCI-H460 lung 99.8% | HOP-92 NSCLC 66.3% | NCI-H522 lung 82.3% | A549/ATCC NSCLC 93.2% | 786-0 renal 98%
